Test results reported in ChEMBL document CHEMBL1157539, “Thousands of chemical starting points for antimalarial lead identification” (Nature, 2010).
The full ranking holds about 13,000 compounds; the median of “IFI” is about 4, and the highest 2% start at about 17. For the sample, the highest values were picked, then their nearest neighbours and some compounds at random.

Assay: GSK_TCMDC: Inhibition Frequency Index (IFI). The number of non-kinase HTS assays where a compound showed > 50 % inhibition, expressed as a percentage of the number of such assays in which the compound was tested
Format: functional
With COc1cc(C(=O)Nc2ccc(-c3nc4ccccc4[nH]3)cc2)cc(OC)c1OC the IFI was 1.4%. O=S(=O)(NCCN1CCCC1)c1ccc(-c2cccc(CNCc3ccc(F)cc3)c2)s1 gave an IFI of 9.65%. Compound C[C@H](Cc1ccc(OCCCCCCCOc2ccc(C[C@@H](C)NC[C@H](O)c3cccc(Cl)c3)cc2)cc1)NC[C@H](O)c1cccc(Cl)c1 has an IFI of 22.1%. COc1ccc2nccc([C@@H](O)CN3CCC(NCc4nc5cc(F)cc(F)c5[nH]4)CC3)c2c1 gave an IFI of 3.65%. In the case of COc1ccc(C#Cc2ccc(-c3c(C)[nH]c(C)c(Cl)c3=O)cc2)cc1, the IFI is reported as 0.88%. For Clc1ccc(OCCC2CCN(CCCCCCCN3CCC(CCOc4ccc(Cl)c(Cl)c4)CC3)CC2)cc1Cl, the IFI was 18.6%. In the case of Oc1ccc(CCCNc2nc(NCc3ccccc3-c3ccccc3)nc(N3CCNCC3)n2)cc1, the IFI is reported as 14.9%. With COc1cc2nc(NCCc3cccc(Cl)c3)nc(NCc3ccccc3)c2cc1OC the IFI was 17.1%. For CCn1c(-c2nonc2N)nc2c(-c3ccccc3)ncc(OCCCNCCCN3CCOCC3)c21, the IFI was 3.08%. With O=[N+]([O-])c1ccc2nc(Nc3ccc(Cl)c(Cl)c3)c(Nc3ccc(Cl)c(Cl)c3)nc2c1 the IFI was 2.86%. Work on O=C(NC1CCN(CC2(c3ccccc3F)CCCC2)CC1)c1cc[nH]n1 yielded an IFI of 0%. Compound FC(F)(F)COc1c(CCNCCCCNCCc2ccc3ccccc3c2OCC(F)(F)F)ccc2ccccc12 has an IFI of 19.3%. CC1(C)NC(N)=NC(=N)N1OCCSCc1cc(Cl)sc1Cl showed an IFI of 4.93%. COc1ccc2c(=NN=Cc3ccccc3Cl)cc(C)[nH]c2c1 showed an IFI of 3.65%. In the case of CCCCNc1cc(NCCCC)c2c(n1)[nH]c1ccccc12, the IFI is reported as 19.4%. Work on Cc1cc(N2CCCC2)nc(Nc2ccc(NC(=O)COc3ccccc3)cc2)n1 yielded an IFI of 22.2%. O=S(=O)(Nc1cccc(CCN2CCCCC2CCN2CCCC2)c1)c1ccc2ccccc2c1 (configuration not stated) showed an IFI of 13.1%. For CC1CN(c2nc(NCCc3ccc(O)cc3)nc(NCc3ccccc3-c3ccc(C(F)(F)F)cc3)n2)CC(C)N1 (configuration not stated), the IFI was 17.2%. In the case of CCCCOc1c(CNCCCCCCNCc2ccc3ccccc3c2OCCCC)ccc2ccccc12, the IFI is reported as 16.6%. In the case of O=C(NCCCCN1CCC(c2ccc3c(c2OCCCO)CCCC3)CC1)c1ccc(-c2ccc(C(F)(F)F)cc2)c(CO)c1, the IFI is reported as 10.1%. Work on CCCCCCCN1CC[C@@H](CCCc2ccnc3ccc(OCCCCN/C(N)=N/O)cc23)[C@@H](CC)C1 yielded an IFI of 9.66%. For CN(N=Cc1ccccc1)C(=N)NCCCC#Cc1cccc(CN2CCCC2)c1, the IFI was 4.23%. In the case of Oc1ccc(CCNc2nc(NCCCOc3ccccc3-c3cccc(C(F)(F)F)c3)nc(N3CCNCC3)n2)cc1, the IFI is reported as 10.5%. In the case of NC(=O)C1CCN(Cc2ccc(-c3cccc(-c4nc5cc(F)ccc5[nH]4)c3)cc2)CC1, the IFI is reported as 0%. Cc1ccc2cc(NCCCCCCCCON3C(N)=NC(N)=NC34CCCCC4)ccc2n1 showed an IFI of 11.6%. For OC(CNc1ccnc(Nc2ccccc2)n1)c1cccc(C(F)(F)F)c1 (configuration not stated), the IFI was 12.2%. Cc1ccc(Nc2nccc(NCC(O)c3cccc(C(F)(F)F)c3)n2)cc1 (configuration not stated) showed an IFI of 17.9%.
